# Assay outcomes (PubChem)
# An excerpt weighted towards active compounds, which were near 17% of everything screened.
# TGFb inhibitor = inhibitors of TGF-b signaling; HepG2 CAGA-GFP TGF-b/SMAD3 reporter, GFP fluorescence, 18 h; TGF-beta stimulated, 500 pg/mL final; Potency, µM (highest dose often 46.1 µM), without a hit: at the top dose activity, negative = inhibition, most hits filed as inhibitors; 410,000 compounds, 1.2% hits; AID 588855; also: % is scaled to controls: 0 for no effect and ±100 for the full control effect; nearly all actives have a fitted effect of over 65% in size
#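 Read-out: total well GFP (ex488/em500-530) summed from mean per-cell fluorescence. Cells: HEPG2 CAGA-GFP, 1% FBS DMEM, 18 h at 37 degrees C with 500 pg/mL final TGF-beta. Unstimulated wells served as the full-inhibition control; stimulated DMSO wells = 0%.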
# TDP1 cell noCPT = qHTS for Inhibitors of human tyrosyl-DNA phosphodiesterase 1 (TDP1): qHTS in cells in absence of CPT; DT40 Tdp1-/- hTDP1 cells, no CPT, ATP luminescence, 48 h; Potency, µM (highest dose often 46.2 µM), inactives show top-dose activity change, negative = growth inhibition, hits mostly inhibitors; 420,000 compounds, 15% hits; also: % is scaled to controls: 0 for no effect and ±100 for the full control effect; nearly all actives have a fitted effect of over 55% in size
#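 Readout: luminescence from CellTiter-Glo after 30 min in the dark at RT. Cells: DT40 Tdp1-/- with stable hTDP1, 400/well. Exposure: compounds alone, ≥48 hr, 37 °C.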
# HepG2 tox = kills HepG2 cells in TGF-b inhibitor counter-screen; 410,000 compounds, 0.76% hits; Potency, µM (highest dose often 46.1 µM), for inactives: top-dose activity change, negative = cytotoxicity, hits mostly cytotoxic; AID 588856; HepG2 CAGA-GFP viability, ATP luminescence, 18 h
#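 CellTiter-Glo luminescence gave cytotoxicity after 18 hours at 37 degrees C. The cells were HepG2 CAGA-GFP in 1% FBS DMEM, stimulated with 500 pg/mL TGF-beta after compound addition. %Activity was normalised to no-cell wells (complete cell-killing) and DMSO (no toxicity), and curves were fitted and classified.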
# TDP1 cell CPT = DT40-hTDP1 cell growth loss with CPT; chicken DT40 Tdp1-/-;hTDP1 cells + 20 nM CPT, ATP luminescence, 48 h; Potency, µM (series often up to 46.2 µM), for the others: top-dose activity change, negative = growth inhibition, actives largely listed as inhibitors; 420,000 compounds, 12% hits; AID 686979; also: % is scaled to controls: 0 for no effect and ±100 for the full control effect; nearly all actives have a fitted effect of over 55% in size
#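 Cell growth measured by CellTiter-Glo luminescence after a minimum 48 h, 37 C compound exposure with 20 nM CPT in Tdp1-knockout DT40 cells stably expressing hTDP1, seeded 400/well; qHTS titration format.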
# HT1080-NT tox = kills 2HG-producing HT-1080-NT fibrosarcoma cells; HT-1080-NT fibrosarcoma viability, CellTiter-Glo ATP luminescence, 48 h; Potency, µM (series often up to 46.1 µM), for inactives: at the highest dose activity, negative = less viability, hits mostly cytotoxic; 360,000 compounds, 1.6% hits; AID 686970;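 also: NT is the 2HG producing partner of a matched IDH1 knockdown line; 0% = DMSO-treated cells and -100% = media-only wells without cells; nearly all actives have a fitted effect of over 55% in size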
#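 A 48-hour cytotoxicity screen used HT-1080-NT cells plated 2 hours before compound delivery. ATP-based CellTiter-Glo luminescence measured viability, normalized to DMSO and no-cell controls.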
# HT1080 IDH1KD tx = toxicity to HT-1080 IDH1 knockdown cells (counter line). HT-1080 IDH1 knockdown viability, ATP luminescence, 48 h. Potency, µM (top dose mostly 46.1 µM), for the others: at the highest dose activity, negative = toxicity, actives largely listed as cytotoxic. 360,000 compounds, 2% hits. AID 686971;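 also: 0% = DMSO wells and -100% = cell-free medium wells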
#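 CellTiter-Glo luminescence after 48 h compound exposure at 37 degrees C of IDH1-knockdown HT-1080 cells in 5% FBS RPMI. %Activity scaled between DMSO wells and cell-free media wells, with curves fitted and assigned curve classes.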
# Active calls of the source: *; ? = inconclusive; · = no result shown; ! = a repeat was not active. Calls follow the shape of the dose curve; as a rule, active = well fitted curve in the direction sought with a large enough effect; inconclusive = small, poorly fitted or top-dose-only effect, or another doubt; inactive = no such curve, though single readings can be large; an effect the other way counts as inactive or inconclusive. Potency is read from the fitted curve at half-maximal effect.
SMILES,TGFb inhibitor,TDP1 cell noCPT,HepG2 tox,TDP1 cell CPT,HT1080-NT tox,HT1080 IDH1KD tx
COc1ccc(CCNCc2ccccc2N2CCCC2)cc1,13%,?,-24%,18µM*,?,-29%
CC(C)C[C@]1(c2ccccc2)ON(c2ccccc2C(F)(F)F)C1=O,0%,-14%,5%,?,-2%,-15%
Cc1cc(=O)[nH]c(SCC(=O)N2C(C)CCCC2C)n1 (configuration not stated),0%,-5%,12%,-14%,-7%,-2%
CCOc1ccc(NC(=O)Cn2c(CCC(=O)O)ccc2-c2ccc(Cl)cc2)cc1,1%,-4%,-7%,-1%,·,·
O=C(COC(=O)c1ccc2c(c1[N+](=O)[O-])C(=O)c1ccccc1C2=O)NC1CC1,18µM*,?,-43%,3.7µM*,?,?
CCOc1ccc(NC(=O)c2ccc(CN3C(=O)C(C)=C(c4ccc(C)cc4)S3(=O)=O)cc2)cc1,?,?,-7%,-10%,·,·
Cc1ccc(C(=O)NNC(=S)Nc2cccc3ccccc23)s1,?,?,-3%,-10%,-22%,-13%
CCn1cc(S(=O)(=O)c2ccc(OC)cc2)c(=O)c2cc(F)c(N3CCCCCC3)cc21,0%,?,8%,?,·,·
COc1cccc(NC(=O)CN2C(=O)c3cccnc3Oc3ccc(Cl)cc32)c1,3%,?,-22%,?,-14%,-14%
COc1ccc(OC)c(-n2nnnc2SCC(=O)NCc2ccc3c(c2)OCO3)c1,-18%,-18%,-17%,-10%,-2%,-24%
Cc1cccnc1NC(=O)NC(=O)c1ccc(C(C)(C)C)s1,-7%,16µM*,-22%,?,13%,0%
Cc1ccccc1CN1CCN(C(=O)[C@H]2O[C@@H](n3cnc4c(N)ncnc43)[C@H](O)[C@@H]2O)CC1,-7%,?,-12%,?,9%,5%
CCN(CC)CCN(C(=O)c1ccco1)c1nc2c(C)c(C)ccc2s1,?,21µM*,-38%,23µM*,·,·
O=C(Cn1c(O)c(N=NC(=O)c2ccncc2)c2ccccc21)Nc1ccccc1,-20%,-11%,-18%,-16%,14%,23%
Cc1ccc(-c2n[nH]c(=O)c3ccccc23)cc1S(=O)(=O)N(C)C,2%,?,-21%,?,5%,-11%
CCCNC(=O)c1sc2c(c1C(=O)Nc1ccccn1)CCCC2,?,18µM*,-28%,26µM*,-3%,-3%
CCOc1ccc(NC(=O)CN(C)C(=O)CCCOc2ccc(Cl)c(C)c2)cc1OCC,5%,23µM*,-19%,15µM*,-4%,-4%
O=C(NCc1ccccc1)C(c1cc2ccccc2o1)n1c(=O)c(-c2ccccc2)nc2ccccc21 (configuration not stated),·,13µM*,·,15µM*,2%,-2%
CN(C)CCc1cc2c(c3c1ccc1ccccc13)OCO2,?,21µM*!,-103%,21µM*!,?,?
CC(C)Oc1ccc(CNC(=S)Nc2ccccc2)cc1Cl,?,?,-27%,?,4%,3%
CC(C)Cn1c(=O)c2ccccc2n2c(CCC(=O)NC(C)c3ccccc3)nnc12 (configuration not stated),-2%,-2%,19%,6%,·,·
Cc1ccc(C(=O)NCC(=O)OCC(=O)c2cccc3ccccc23)cc1,-9%,-25%,-33%,?,·,·
CC1(C)OC(c2ccccc2)=C/C(=C/C=Nc2ccccc2)O1,?,?,-11%,23µM*,1%,-4%
CCCCN(C=O)c1c(CC)nc2c(OCc3ccccc3C)cccn12,-20%,?,-11%,15µM*,13%,-18%
CC1CN(C(=S)Nc2ccc(F)cc2F)CC(C)O1 (configuration not stated),1%,6%,5%,9%,6%,4%
SMILES,TGFb inhibitor,TDP1 cell noCPT,HepG2 tox,TDP1 cell CPT,HT1080-NT tox,HT1080 IDH1KD tx
CCOC(=O)C1=CCN(S(=O)(=O)c2cccc(Cl)c2)C1c1cccc(C)c1 (configuration not stated),-19%,18µM*,-25%,?,-24%,-1%
CCc1ccc(OCC(O)CN2CCC(CN3C(=O)c4cccc5cccc(c45)C3=O)CC2)cc1 (configuration not stated),-14%,21µM*,-8%,15µM*,-1%,8%
CC(=O)Nc1ccc(SCCN2CCN(C)CCC2=O)cc1,7%,·,-4%,·,·,·
COc1ccccc1N(Cc1ccccc1)S(=O)(=O)c1cccc(C(=O)N2CCCCC2)c1,?,18µM*,-1%,?,?,?
COc1ccc(Nc2nc3ccc(C)cn3c(=O)c2/C=N/O)cc1,4%,6.5µM*,-3%,5.8µM*,11%,-13%
Cc1cccc(C(O)c2ncc(-c3cccc(C(F)(F)F)c3)[nH]2)c1C (configuration not stated),?,?,-38%,?,-24%,?
CCCNC(=O)c1ccc(N2CCC3(CC2)CC(c2ccccc2)=NO3)c(NC(=O)c2ccccc2)c1,-5%,15µM*,-7%,5.8µM*,-1%,-2%
COc1ccc(CC(N)c2csc(NC(=O)Nc3ccccc3-c3ccccc3)n2)cc1 (configuration not stated),?,?,16µM*,?,15µM*,-9%
